# Assay results reported in PubChem BioAssay (EPA / NIEHS).
# “And” between values parts separate entries of the source, which are not always exact repeats. Equal entries are not always repeated. Inconclusive results are not listed. The source made the active and inactive calls. How the source made its calls, unless noted: active means hit-call score of the fitted dose curve at least 0.9, where 1 is the maximum; inactive means score below 0.9.
# What was measured:
# [1] = read-out: Tumor necrosis factor (Homo sapiens) (UniProt P01375); assay: BSK_BT_xTNFa: BioMAP Diversity Plus: BT Assay for Tumor necrosis factor alpha (TNF-alpha) Biomarker Activity (AID 2284230); settings: primary human B cells with PBMC
# Procedure, shortened: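 Read-out: Luminex xMAP quantitation of secreted TNF-alpha from a B cell/PBMC co-culture 24 h after compound addition. Signal analysed relative to DMSO vehicle, positive fitting direction.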
# [2] = read-out: Vascular cell adhesion molecule 1 (VCAM1), VCAM1 (gene 7412); assay: BSK_MyoF_VCAM1: BioMAP Diversity Plus: MyoF Assay for Vascular cell adhesion molecule 1 (VCAM1) Biomarker Activity (AID 2284231); settings: primary human lung fibroblasts
# Procedure, shortened: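 MyoF system, lung fibroblasts; 24 h post-dose; VCAM-1 by ELISA; gain-of-signal fit vs DMSO baseline.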
# [3] = read-out: Collagen I, COL1A1 (gene 1277); assay: BSK_MyoF_CollagenI: BioMAP Diversity Plus: MyoF Assay for Collagen I Biomarker Activity (AID 2284238); settings: primary human lung fibroblasts
# Procedure, shortened: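 ELISA readout of Collagen I after 24 h chemical treatment of primary human lung fibroblast cultures; gain of signal scored relative to DMSO vehicle baseline.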
# [4] = read-out: Collagen III, COL3A1 (gene 1281); assay: BSK_MyoF_CollagenIII: BioMAP Diversity Plus: MyoF Assay for Collagen III Biomarker Activity (AID 2284239); settings: primary human lung fibroblasts
# Procedure, shortened: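 Lung fibroblast culture; 24 h compound exposure; collagen III by ELISA; gain-of-signal fit vs DMSO baseline.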
# [5] = CCTE_Mundy_HCI_hNP1_Casp3_7: CCTE's Caspase-Glo 3/7 Assay in human neuroprogenitor cells for Apoptosis, Mundy Lab (AID 2284240)
# Procedure, shortened: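 Luminescent caspase-3/7 readout, 26.5 h post-dose, in human neural progenitor cells from WA09 embryonic stem cells. Cells grew 40–44 h at 37 °C, 5% CO2 before chemical addition. Activity analysed as signal increase over DMSO baseline.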
# [6] = UKN2_HCS_IMR90_cell_viability: Viability Assessment in the University of Konstanz (UKN) Leist Lab Neural Crest Cell Migration Assay in human induced IMR90 Pluripotent Stem Cells (UKN2) (AID 2284233);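 further: viability of neural crest cells differentiated from IMR90 iPSC measured by calcein-AM fluorescence imaging; cells exposed to compound for 24 h after a 24 h migration phase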
# Procedure, shortened: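 Neural crest cells derived from IMR90 iPSC migrate into a stopper-free zone for 24 h in EGF/FGF medium, then are exposed to compound for 24 h. Viability assessed by calcein-AM and Hoechst staining with high-content imaging, fitted bidirectionally versus DMSO.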
# [7] = CCTE_Mundy_HCI_Cortical_NOG_NeuronCount: CCTE's Neurite Outgrowth Assay in rat cortical cells for Neuron Count, Mundy Lab (AID 2284236; active means hit-call score of the fitted dose curve at least 0.9, where 1 is the maximum;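 further: neurons counted by imaging betaIII-tubulin and Hoechst stained cortical cells; cells exposed to compound for about 48 hours before fixation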)
# Procedure, shortened: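 Read-out: neuron number by high-content imaging of betaIII-tubulin (Alexa Fluor-488) and Hoechst-labelled rat primary cortical cells.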
# [8] = CCTE_Mundy_HCI_Cortical_NOG_BPCount: CCTE's Neurite Outgrowth Assay in rat cortical cells for Branch Point Count, Mundy Lab (AID 2284237)
# Procedure, shortened: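 Measured 50.33 h after dosing, this morphology endpoint uses rat primary cortical cultures labelled for betaIII-tubulin. Branch points are quantified by high-content imaging, with DMSO as negative control and baseline.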
# Chain of Tumor necrosis factor (Homo sapiens) (P01375 whole entry, looked up): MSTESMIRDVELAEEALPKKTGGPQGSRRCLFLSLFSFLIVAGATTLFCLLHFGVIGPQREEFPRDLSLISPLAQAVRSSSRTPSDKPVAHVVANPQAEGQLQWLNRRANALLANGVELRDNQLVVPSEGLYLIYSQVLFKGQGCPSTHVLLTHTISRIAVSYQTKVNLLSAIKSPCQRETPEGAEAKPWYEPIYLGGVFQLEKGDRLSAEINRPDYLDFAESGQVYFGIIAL
smiles,measurement,setting,value
C=CC/C=C/C/C=C/C/C=C/C,outcome,[1],inactive
same,outcome,[2],inactive
same,outcome,[3],inactive
same,outcome,[4],inactive
FC(F)(F)C(F)(F)C(F)(F)C(F)(F)C(F)(F)C(F)(F)CCS,outcome,[1],inactive
same,outcome,[3],inactive
same,outcome,[4],inactive
O=S(=O)(OCCOC(F)(F)F)C(F)(F)F,outcome,[2],inactive
same,outcome,[3],inactive
same,outcome,[4],inactive
O=C(CC(=O)C(F)(F)C(F)(F)F)C(F)(F)F,outcome,[1],inactive
same,outcome,[3],inactive
same,outcome,[4],inactive
same,outcome,[5],inactive
C=C(C)C(=O)OCC(F)(F)C(F)(F)C(F)(F)C(F)(F)C(F)(F)C(F)(F)C(F)(F)F,outcome,[2],inactive
same,outcome,[3],inactive
same,outcome,[4],inactive
CC(CCl)OP(=O)(OC(C)CCl)OC(C)CCl (configuration not stated),outcome,[1],inactive
same,outcome,[6],inactive
same,outcome,[7],inactive
same,outcome,[8],inactive
same,outcome,[3],inactive
same,outcome,[4],inactive
same,outcome,[5],inactive
FC(F)(F)C(F)(F)C(F)(F)C(F)(F)C(F)(F)CCI,outcome,[1],inactive
same,outcome,[3],inactive
same,outcome,[4],inactive
O=C(O)C(F)(F)C(F)(F)C(F)(F)C(F)(F)C(F)(F)C(F)(F)C(F)(F)C(F)(F)Cl,outcome,[1],inactive
same,AC50,[2],43.5 µM (active) and 23.5 µM (active)
same,AC50,[3],19.3 µM (active)
same,AC50,[4],17.6 µM (active) and 18.3 µM (active)
same,outcome,[5],inactive
FC(F)(F)C(F)(F)C(F)(F)C(F)(F)CCI,outcome,[1],inactive
same,outcome,[3],inactive
same,outcome,[4],inactive
same,outcome,[5],inactive
CCCCCCCCCCCCCCCC[N+](C)(C)Cc1ccccc1,AC50,[1],5.5 µM (active)
same,AC50,[2],2.1 µM (active)
same,AC50,[3],0.987 µM (active)
same,AC50,[4],1.73 µM (active)
FC(F)(F)C(F)(F)C(F)(F)C(F)(F)C(F)(F)C(F)(F)C(F)(F)Br,outcome,[1],inactive
same,outcome,[3],inactive
same,outcome,[4],inactive
OCC(F)(F)C(F)(F)C(F)(F)C(F)(F)C(F)(F)C(F)F,outcome,[1],inactive
same,outcome,[3],inactive
same,outcome,[4],inactive
O=C(O)C(F)(F)C(F)(F)C(F)(F)C(F)(F)C(F)(F)C(F)(F)C(F)(F)C(F)(F)C(F)(F)C(F)F,outcome,[1],inactive
same,AC50,[2],21.5 µM (active) and 23.5 µM (active)
same,AC50,[3],19 µM (active) and 16.1 µM (active)
same,AC50,[4],18.7 µM (active) and 16.4 µM (active)
CCCCOCCOCCOC(=O)CCCCC(=O)OCCOCCOCCCC,outcome,[2],inactive
same,outcome,[3],inactive
same,outcome,[4],inactive
O=S(=O)(OCC(F)F)C(F)(F)F,outcome,[2],inactive
same,outcome,[3],inactive
same,outcome,[4],inactive
O=C(O)C(F)(F)C(F)(F)C(F)(F)C(F)(F)C(F)(F)C(F)(F)C(F)(F)C(F)(F)C(F)(F)C(F)(F)C(F)(F)C(F)(F)C(F)(F)F,outcome,[1],inactive
same,outcome,[2],inactive
same,outcome,[3],inactive
same,outcome,[4],inactive
Nc1ccc([N+](=O)[O-])cc1O,outcome,[1],inactive
same,outcome,[3],inactive
same,outcome,[4],inactive
CCCCCCCOC(=O)c1ccccc1C(=O)OCCCCCCC,outcome,[1],inactive
same,outcome,[3],inactive
same,outcome,[4],inactive
FC(F)(I)C(F)(F)C(F)(F)C(F)(F)I,AC50,[1],48.3 µM (active) and 46.1 µM (active) and 46 µM (active)
same,AC50,[2],52.7 µM (active) and 45.4 µM (active) and 45.5 µM (active)
same,AC50,[3],51.6 µM (active) and 46.4 µM (active) and 54.1 µM (active)
same,AC50,[4],53.1 µM (active) and 54.9 µM (active) and 54.2 µM (active)
COC(=O)CCC(F)(F)C(F)(F)C(F)(F)C(F)(F)F,outcome,[1],inactive
same,outcome,[2],inactive
same,outcome,[3],inactive
same,outcome,[4],inactive
Oc1ccc(Nc2ccccc2)cc1,AC50,[1],30.1 µM (active)
same,outcome,[3],inactive
same,AC50,[4],16.2 µM (active)
C#C[C@]1(O)CC[C@H]2[C@@H]3CCc4cc(OC)ccc4[C@H]3CC[C@@]21C,AC50,[1],20 µM (active)
same,outcome,[2],inactive
same,outcome,[3],inactive
same,outcome,[4],inactive
O[Si](c1ccccc1)(c1ccccc1)c1ccccc1,AC50,[1],38.2 µM (active)
same,outcome,[2],inactive
same,AC50,[3],31.3 µM (active)
same,AC50,[4],31.5 µM (active)
O=C(O)C(F)(F)C(F)(F)OC(F)(F)F,outcome,[1],inactive
same,outcome,[3],inactive
same,outcome,[4],inactive
same,outcome,[5],inactive
FC(F)(Br)C(F)(F)C(F)(F)C(F)(F)C(F)(F)C(F)(F)Br,outcome,[1],inactive
same,outcome,[3],inactive
same,outcome,[4],inactive
CCN(CC)c1ccc2c(C)cc(=O)oc2c1,outcome,[1],inactive
same,outcome,[3],inactive
same,outcome,[4],inactive
O=C(O)C(F)(F)C(F)(F)C(F)(F)F,outcome,[1],inactive
same,outcome,[3],inactive
same,outcome,[4],inactive
same,outcome,[5],inactive
CCCCCCC(C)OC(=O)CCCCC(=O)OC(C)CCCCCC (configuration not stated),outcome,[2],inactive
same,outcome,[3],inactive
same,outcome,[4],inactive
OCC(F)(F)C(F)(F)C(F)(F)F,outcome,[1],inactive
same,outcome,[2],inactive
same,outcome,[3],inactive
same,outcome,[4],inactive
same,outcome,[5],inactive
C=C(C)C(=O)OCC(F)(F)C(F)(F)C(F)(F)F,outcome,[1],inactive
same,outcome,[2],inactive
same,outcome,[3],inactive
same,outcome,[4],inactive
same,outcome,[5],inactive
